The campaign covered roughly 360,000 compounds. About 11,000 (3.1%) were called active. About 4% were inconclusive and are not listed. This is one part of a sample in which actives are shown more often than they occur. Unmarked numbers belong to inactive results. The call rests on the fitted dose curve; in most records, active means well fitted inhibition curve with a large enough effect; inconclusive means small, poorly fitted or top-dose-only effect; inactive means no such curve, though single readings can be large or run the other way.
On the % scale 0 is the no-effect control and ±100 the full control effect; potency means the concentration at half of the fitted maximal effect.

The target of the assay is Schistosoma mansoni thioredoxin glutathione reductase (TGR) (UniProt Q962Y6). Briefly: qHTS Assay for the Inhibitors of Schistosoma Mansoni Peroxiredoxins. Further: nearly all actives have a fitted effect of over 60% in size. To be noted: purified TGR, DTNB reduction, TNB absorbance 405 nm; series mostly up to 114 µM; activity change, negative = inhibition: at the top concentration. A digest of the protocol: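 TGR 20 nM + NADPH 100 uM (dispensed conc.), cpd preinc 15 min RT; start with NADPH (500 uM addition) then DTNB (15 mM addition). Kinetic TNB absorbance, 405 nm filter. Four-parameter Hill fit across titration.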
On to `COC(=O)C1=C(O)/C(=C/c2ccc(OCC(=O)Nc3ccccc3)cc2)N=C1C`, for which the “activity change, negative = inhibition” value is 58.6%. `COc1ccc(-n2nnnc2SCC(=O)NCc2cccs2)cc1`: the activity change, negative = inhibition was -3.09% [at 57.1 µM]. On the same count and under the same terms, as for `CCN(CC(=O)NCc1ccco1)S(=O)(=O)c1ccc(F)cc1`, the figure is -8.46%.

With `COc1ccc(C2C=C(c3ccc(Br)cc3)Nc3nc(NS(C)(=O)=O)nn32)cc1` (stereo unspecified), the Potency is 22.4 µM (active). For the compound `COc1ccc(OCC(=O)Nc2nnc(-c3ccco3)s2)cc1`, the Potency was 28.2 µM (active). For `O=C(CCCN1C(=O)/C(=C/c2cccs2)SC1=S)Nc1ccc(O)cc1`, the “activity change, negative = inhibition” value is -9.78%. As for `C=CCn1c(SCC(=O)NC(=O)Cc2ccccc2)nc2ccccc2c1=O`, the Potency was 89.1 µM (active).

With `CCS(=O)(=O)Nc1ccc(C2=NN(S(=O)(=O)c3ccc(F)cc3)C(c3ccco3)C2)cc1` (stereo unspecified), the Potency is 44.7 µM (active).

In the case of `CCN1C(=O)[C@@H]2[C@@H](c3ccc(-c4ccccc4)cc3)N3CCCC[C@@]3(C(=O)OC)[C@@H]2C1=O`, the Potency was 35.5 µM (active). Turning to `CCOc1cc(C2C(C(=O)OC)=C(C)NC3=C2C(=O)c2ccccc23)ccc1O` (stereo unspecified), the “activity change, negative = inhibition” value was 4.85%. For the compound `Cc1cccc(OCC(=O)N(Cc2ccc(C(C)C)cc2)Cc2ccco2)c1C`, the “activity change, negative = inhibition” value is 15%. On the same count and under the same terms, for `O=C(CSc1nnc(CNC(=O)c2ccccc2)n1-c1ccc(F)cc1)Nc1ccccc1F` the value was -11.6%; for `CCCCCn1c(CCCNC(=O)c2ccccc2OC)nc2ccccc21`, -3.99%. Regarding `COc1ccccc1OCC(=O)Nc1nnc2n1CCS2`, the “activity change, negative = inhibition” value was 5.09%. Still for that read-out and setting: for `COc1ccc(Cl)cc1S(=O)(=O)N1CCC(c2ccncc2)CC1` the value was -0.887%. Regarding `CC(C)C(=O)NCC(c1cccs1)S(=O)(=O)c1ccc(F)cc1` (stereo unspecified), the “activity change, negative = inhibition” value is 1.99%. The same measure, in the same setting: as for `COc1ccc(OCCCC(=O)Oc2ccc(OC)cc2)cc1`, the figure is 0.251%; as for `O=C(CCCCn1c(=O)c2ccccc2n(CC(=O)Nc2cccc(C(F)(F)F)c2)c1=O)NCc1ccc2c(c1)OCO2`, -1.07%; as for `CCN(CC)c1ccc(C2C(C(N)=O)=C(C)Nc3nc(SCc4ccccc4)nn32)cc1` (stereo unspecified), 2.58%. With `CCOc1cccc(CC(=O)N2CCc3c([nH]c4ccccc34)C2c2ccc(OC)cc2)c1OCC` (stereo unspecified), the “activity change, negative = inhibition” value is 9.6%. Still for that read-out and setting: as for `COc1cccc(NC(=O)C(=O)NCC(c2ccc3c(c2)OCO3)N2CCN(C)CC2)c1` (stereo unspecified), the figure is 1.67%; as for `O=C(COc1ccccc1F)OCc1cc(=O)n2nc(C3CCCCC3)sc2n1`, 1.42%; as for `Cc1ccc(C(C(=O)NCc2ccco2)N(CC2CCCO2)C(=O)Cn2nnc3ccccc32)cc1` (stereo unspecified), -9.71%. Consider `COc1cccc(CNC(=O)C(NS(=O)(=O)c2ccc3nc(C)sc3c2)C(C)C)c1` (stereo unspecified), for which the “activity change, negative = inhibition” value is 6.17%.

As for `CCCCc1nn2c(=O)cc(COC(=O)c3ccccc3NC(=O)C(C)(C)C)nc2s1`, the “activity change, negative = inhibition” value was 0.0611%.

For the compound `COC(=O)c1ccc(CSc2ccccc2C)o1`, the “activity change, negative = inhibition” value was 8.62%. Consider `Cc1ccc(C2Nc3cccc4cccc(c34)N2)cc1`, for which the Potency was 17.8 µM (active).

`CC(C)CNC(=O)COC(=O)/C=C/c1ccco1`: the “activity change, negative = inhibition” value is -30.1%. Still for that read-out and setting: for `COc1ccc(-c2[nH]c3c(c2-c2c(-n4cccc4)n(C)c(=O)n(C)c2=O)c(=O)n(C)c(=O)n3C)cc1` the value was 0.0872%. `Cc1[nH][nH]c(=O)c1C(c1ccc(-c2ccc(Cl)cc2)o1)c1c(C)[nH][nH]c1=O`: the Potency was 25.1 µM (active). Regarding `N#Cc1c(N)n(CCOC(=O)c2ccc(Cl)cc2)c2nc3ccccc3nc12`, the “activity change, negative = inhibition” value is 3.75%. Consider `COc1ccc(OCCCC(=O)Nc2nnc(C3CCCO3)s2)cc1` (stereo unspecified), for which the “activity change, negative = inhibition” value was -23.5%.

In the case of `Cn1c2ccc(F)cc2c2nnc(NN)nc21`, the Potency is 50.1 µM (active).

On to `CCOc1ccccc1N(CC)C(=O)Nc1cn(C)c(=O)c2ccccc12`, for which the “activity change, negative = inhibition” value was -2.07%. For `Cc1ccc(NC(=O)/C(=C\c2ccccc2)NC(=O)c2ccco2)cc1`, the “activity change, negative = inhibition” value was -2.41%. The same measure, in the same setting: as for `CCCOc1ccc(CN(CCO)CCO)cc1C(=O)OC`, the figure is -2.83%; as for `Cc1ccc(SCC(=O)Nc2ccc3oc(-c4ccccc4F)nc3c2)cc1`, -9.68%; as for `COc1ccc(-n2c(=O)c3sc4ccccc4c3n(CC(=O)Nc3cccc(C)c3)c2=O)cc1`, -0.518%.

For `Cc1ccc(C)c(NC(=O)CSC2=Nc3ccccc3N=C(c3ccc(F)cc3)C2)c1`, the “activity change, negative = inhibition” value was -2.76%. The same measure, in the same setting: for `CCn1cc(C(=O)N(C)Cc2ccccc2)c(=O)c2cc(S(=O)(=O)N3CCCCCC3)ccc21` the value was 6.08%.

`O=C(c1ccco1)N1CCN(C(=O)c2ccc(COc3ccc(F)cc3)o2)CC1`: the Potency is 44.7 µM (active). For `COc1ccc(-n2c(SCC(=O)NCc3ccco3)nnc2-c2c[nH]c3ccccc23)cc1`, the “activity change, negative = inhibition” value is -16.5%.

Take `O=C(CCNC(=O)c1ccc(Br)cc1)NCC(c1ccco1)N1CCCCC1` (stereo unspecified): the “activity change, negative = inhibition” value was -2.93%. Still for that read-out and setting: as for `CCC(=O)N1c2ccccc2CC1C(=O)N1CCN(c2ccccc2)CC1` (stereo unspecified), the figure is -1.62%; as for `CCOC(=O)c1ccccc1CN1C(=O)c2ccccc2S1(=O)=O`, -0.286%. Consider `COc1ccc(S(=O)(=O)c2c(Nc3cccc(Cl)c3)sc(C(=O)c3ccccc3)c2N)cc1`, for which the “activity change, negative = inhibition” value was -2.74%. As for `Cc1c(Cl)cnc(NC(=O)COC(=O)c2ccc(S(=O)(=O)NCc3ccco3)cc2)c1Cl`, the Potency was 28.2 µM (active).

As for `Oc1c(Cl)cc(Cl)cc1/C=N/c1ncn[nH]1`, the Potency was 20 µM (active).

As to `Cc1ccc2nc(CN3CCN(S(=O)(=O)c4ccc(C)c(C)c4)CC3)oc2c1`, the “activity change, negative = inhibition” value was -4.25%. Consider `COC(=O)c1sccc1NC(=O)CCC1CCCC1`, for which the “activity change, negative = inhibition” value is 0.189%. Same read-out and setting: for `CCc1ccccc1NC(=O)N1CCC2(CC1)Oc1ccccc1C(=O)N2Cc1ccccc1F` the value was 5.66%.
